Experimental findings from ChEMBL document CHEMBL3433997, “St. Jude Leishmania screening dataset” (2016) are described below.

Values joined by “and” are separate entries in the source; they are usually repeats but may differ in a detail not shown here. Equal entries are not always repeated.

Common to all, as to type: functional
Assay [1] deals with Solute carrier family 2, facilitated glucose transporter member 1 (Homo sapiens) (UniProt P11166). Briefly: ST_JUDE_LEISH: Cytotoxicity at 2uM final concentration against transgenic Leishmania Mexicana promastigotes LmGLUT1 that are glucose transport deficient and complemented with the human glucose transporter GLUT1. Activity is measured by DNA content using SYBR green in vitro.
Sequence of Solute carrier family 2, facilitated glucose transporter member 1 (Homo sapiens) (P11166 whole entry): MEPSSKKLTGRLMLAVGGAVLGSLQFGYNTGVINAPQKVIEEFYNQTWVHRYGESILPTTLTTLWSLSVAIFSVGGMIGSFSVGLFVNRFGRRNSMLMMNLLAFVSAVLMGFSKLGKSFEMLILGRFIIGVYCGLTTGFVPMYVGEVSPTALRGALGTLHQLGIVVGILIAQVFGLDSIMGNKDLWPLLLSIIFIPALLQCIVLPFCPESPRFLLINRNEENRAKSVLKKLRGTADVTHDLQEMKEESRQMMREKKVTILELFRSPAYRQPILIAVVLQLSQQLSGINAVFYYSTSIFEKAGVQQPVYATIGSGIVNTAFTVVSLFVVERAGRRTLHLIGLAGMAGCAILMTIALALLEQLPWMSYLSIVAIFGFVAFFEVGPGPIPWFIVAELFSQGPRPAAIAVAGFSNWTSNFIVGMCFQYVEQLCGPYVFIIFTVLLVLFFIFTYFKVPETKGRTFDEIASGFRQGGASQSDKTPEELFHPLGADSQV

The target in assay [2] is Hexose transporter 1 (Plasmodium falciparum) (UniProt O97467). Briefly: ST_JUDE_LEISH: Cytotoxicity at 2uM final concentration against transgenic Leishmania Mexicana promastigotes LmPfHT that are glucose transport deficient and complemented with the Plasmodium falciparum hexose transporter. Activity is measured by DNA content using SYBR green in vitro.
For assay [3], the target named is Glucose transporter (Leishmania mexicana) (UniProt O61059). In words: ST_JUDE_LEISH: Cytotoxicity at 2uM final concentration against transgenic Leishmania Mexicana promastigotes LmGT2 that are glucose transport deficient and complemented with the L. Mexicana glucose transporter 2. Activity is measured by DNA content using SYBR green in vitro.

As for `Cc1ccc(CC(C)NC[C@H](O)c2cccc(Cl)c2)cc1` (some centres undefined), the inhibition in assay [1] was 1.71% and 1.19%; in assay [2], 0.19% and 1.01%; in assay [3] it was 1.47% and 1.06%.

Consider `O=C(NC1CCC(CN2CCC(c3c[nH]c4ccccc34)CC2)CC1)c1cc(-c2ccccc2Cl)oc1C(F)(F)F` (centres undefined), for which the inhibition in assay [1] was 0.8%; in assay [2], 1.05%; in assay [3] it was 0.55%.

Regarding `CCOC(=O)CCCN1C(=O)CN=C(c2ccccc2)c2cc(Cl)ccc21`, the inhibition in assay [1] was -1.02%; in assay [2], 0.13%; in assay [3], 3.48%.

On to `O=C(O)c1ccc2nc(-c3ccc(-c4ccccc4)cc3)n(C3CCN(Cc4ccc(-c5ncc[nH]5)cc4)CC3)c2c1`, for which the figures for the inhibition in assay [1], in assay [2] and in assay [3] were 9.41%, 8.89% and 8.84%, respectively.

Take `Oc1ccccc1CN1CCC(CCOC(c2ccccc2)c2ccc(Cl)cc2)CC1` (centres undefined): the inhibition in assay [1] worked out at 38.2%; in assay [2], 23.5%; in assay [3], 13.9%.

On to `O=C1NCN(c2ccc(O)cc2)C12CCN(CCCC(c1ccc(F)cc1)c1ccc(F)cc1)CC2`, for which the inhibition in assay [1] came out at 3.87%; in assay [2], 3.34%; in assay [3], 3.43%.

Regarding `O=C(CCC(=O)c1ccc2c3c(cccc13)CC2)NC1CCC(CN2CCC(c3c[nH]c4ccccc34)CC2)CC1` (centres undefined), the inhibition in assay [1] amounted to 3.08%; in assay [2], 3.49%; in assay [3], 4.96%.

For `N=c1c2c(n(Cc3ccc(Cl)cc3Cl)c3c1CCC3)CCCC2`, the figures for the inhibition in assay [1], in assay [2] and in assay [3] were 17.8%, 26.7% and 6.7%, respectively.

In the case of `COc1ccc(CC(C)NCC(O)c2ccc(Cl)c(Cl)c2)cc1` (centres undefined), the results for the inhibition in assay [1], in assay [2] and in assay [3] were 0.41%, -0.07% and -2.6%, respectively.

For the compound `CN1CC=C(c2c[nH]c3ccc(-c4ccccc4)cc23)CC1`, the values for the inhibition in assay [1], in assay [2] and in assay [3] were 7.91%, 2.99% and 5.76%, respectively.

For the compound `CCCCc1ccc2[nH]cc(C3=CCN(C)CC3)c2c1Br`, the inhibition was 0.79% in assay [1], -0.14% in assay [2] and 2.44% in assay [3].

Regarding `O=C(NC1CCC(N2CCC3(CC2)C(=O)NCN3c2ccccc2)CC1)c1cc2ccccc2[nH]1` (centres undefined), the inhibition is -0.44% in assay [1], -0.89% in assay [2] and 0.13% in assay [3].

Consider `Oc1cc2c(cc1CN1CCN(Cc3ccccc3)CC1)CCC2`, for which the inhibition is 0.8% in assay [1], 1.17% in assay [2] and -1.19% in assay [3].

Take `COc1ccc(CC(C)NCC(O)c2cccc(Br)c2)cc1` (centres undefined): the inhibition is 10.3% in assay [1], 8.65% in assay [2] and 9.13% in assay [3].

Take `CN1CC=C(c2csc3ccc(NC(=O)Nc4ccc(-c5ccncc5)c(Cl)c4)cc23)CC1`: the figures for the inhibition in assay [1], in assay [2] and in assay [3] were 0.03%, -0.33% and 0.2%, respectively.

As to `CN(C)c1cccc(NC(=O)NC2N=C(c3ccccc3)c3ccccc3N(CC(=O)N(C)c3ccccc3)C2=O)c1` (centres undefined), the inhibition is 6.38% in assay [1], 4.22% in assay [2] and 2.42% in assay [3].

As to `COC(=O)c1ccc(CC(C)NCC(O)c2cccc(C(F)(F)F)c2)cc1` (centres undefined), the inhibition in assay [1] is 2.79% and 2.21% and 1.58%; in assay [2], -0.93% and 1.17% and 2.06%; in assay [3], 2.89% and 0.72% and 2.04%.

Take `CN1CCN(c2ccc3[nH]c(-c4ccc5[nH]c(-c6ccc(O)cc6)nc5c4)nc3c2)CC1`: the inhibition came out at 4.92% in assay [1], 5.09% in assay [2] and 2.92% in assay [3].

Consider `COc1cc(C=CC(=O)N2CCC(CN3CCC(c4c[nH]c5ccccc45)CC3)CC2)cc(OC)c1`, for which the inhibition in assay [1] was 2.61%; in assay [2], 0.72%; in assay [3], -2.69%.

For the compound `CC1(C)N=C(N)N=C(N)N1c1ccc([N+](=O)[O-])cc1`, the inhibition in assay [1] was determined as 9.35%; in assay [2] it was 8.47%; in assay [3], 7.22%.

As for `FC(F)(F)c1ccc(NC(=S)NC2CCC(CN3CCC(c4c[nH]c5ccccc45)CC3)CC2)cc1` (centres undefined), the inhibition is 13.2% and 1.58% in assay [1]; 12.7% and 6.46% in assay [2]; 3.66% and 2.93% in assay [3].

`CC(C)NC(=O)Cn1cc(C2CCN(CC3CCN(C(=O)/C=C/c4ccc(Cl)c(Cl)c4)CC3)CC2)c2ccccc21`: the inhibition amounted to 1.44% in assay [1], 0.25% in assay [2] and 1.41% in assay [3].

As to `N#Cc1ccc(N(CCCO)Cc2ccccc2C(F)(F)F)cc1C(F)(F)F`, the inhibition in assay [1] was -1.34%; in assay [2], -1.78%; in assay [3], -0.99%.

Take `O=C(/C=C/c1ccc(Cl)c(Cl)c1)N(Cc1ccccc1)C1CCC(CN2CCC(c3c[nH]c4ccccc34)CC2)CC1` (centres undefined): the inhibition was found to be 4.82% in assay [1], 2.84% in assay [2] and 4.05% in assay [3].

With `COC(=O)c1ccc(CC(C)NCC(O)c2ccc3ccc4ccccc4c3c2)cc1` (centres undefined), the inhibition in assay [1] came to 3.1%; in assay [2] it was 1.22%; in assay [3] it was 3.14%.

With `C=CCOc1ccccc1CNCC(O)c1cccc(C(F)(F)F)c1` (centres undefined), the inhibition is 2.78% in assay [1], 3.47% in assay [2] and 2.61% in assay [3].

For the compound `COc1cccc(C(=O)C2CC2CN2CC=C(c3c(C)[nH]c4ccccc34)CC2)c1` (centres undefined), the inhibition in assay [1] is 1.94%; in assay [2], -3.97%; in assay [3] it was 4.19%.

Take `Cc1cc(C)c(CC(C)NCC(O)c2cccc(C(F)(F)F)c2)c(C)c1` (centres undefined): the inhibition was 2.03% in assay [1], -0.06% in assay [2] and -1.18% in assay [3].

With `CS(=O)(=O)Nc1ccc2c(C3CCN(CC4CCN(C(=O)/C=C/c5ccc(Cl)c(Cl)c5)CC4)CC3)c[nH]c2c1`, the inhibition in assay [1] is -0.41%; in assay [2] it was 0.85%; in assay [3], -2.09%.

With `CC[C@H]1CN2CC[C@@H]1C[C@H]2[C@H](O)c1ccnc2ccc(OC)cc12`, the inhibition in assay [1] was found to be 0.79%; in assay [2], 0.55%; in assay [3], 3.26%.

As for `Cc1ccc(CC(C)NCC(O)c2cccc(C(F)(F)F)c2)c(C)c1` (centres undefined), the inhibition came out at 1.64% in assay [1], 0.6% in assay [2] and 0.75% in assay [3].

As for `Cc1[nH]c2cc(Cl)ccc2c1C1=CCN(CCCCC2(C)C(=O)Nc3c(F)cccc32)CC1` (centres undefined), the values for the inhibition in assay [1], in assay [2] and in assay [3] were 1.41%, 0.61% and 0.45%, respectively.

`CC[C@H]1CN2CC[C@@H]1C[C@H]2[C@H](O)c1cc(-c2ccc(F)cc2)nc2ccc(O)cc12`: the inhibition in assay [1] is -0.76%; in assay [2], 0.53%; in assay [3], -0.19%.
